Where “and” joins values, the source holds several entries; their conditions need not be identical. Equal entries are not always repeated. Records with an inconclusive call do not appear. Calls of active or inactive are those of the source. Calls follow the shape of the dose curve; as a rule, active = well fitted inhibition curve with a large enough effect in the signal ratio, with a control signal flat (not every such curve was filed as active); inconclusive = small, poorly fitted or top-dose-only effect, or effect the other way, or a change in a side signal; inactive = no such curve, though single readings can be large or run the other way; the % refers to the signal ratio.

Sequence of Retinoic acid receptor RXR-alpha (Homo sapiens) (P19793 whole entry, looked up): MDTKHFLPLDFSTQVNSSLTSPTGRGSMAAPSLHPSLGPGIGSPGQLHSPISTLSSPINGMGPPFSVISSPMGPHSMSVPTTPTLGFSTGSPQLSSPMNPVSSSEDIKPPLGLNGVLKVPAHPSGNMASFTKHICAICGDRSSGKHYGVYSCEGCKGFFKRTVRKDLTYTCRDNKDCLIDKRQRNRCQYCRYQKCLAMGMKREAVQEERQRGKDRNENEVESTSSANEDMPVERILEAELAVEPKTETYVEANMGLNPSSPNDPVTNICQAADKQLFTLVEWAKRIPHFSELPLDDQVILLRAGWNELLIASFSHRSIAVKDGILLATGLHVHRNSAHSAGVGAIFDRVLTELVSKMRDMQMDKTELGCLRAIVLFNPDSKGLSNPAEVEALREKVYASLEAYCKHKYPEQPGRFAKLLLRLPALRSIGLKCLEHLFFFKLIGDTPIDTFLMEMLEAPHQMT

The experiment addresses Retinoic acid receptor RXR-alpha (Homo sapiens) (UniProt P19793). In words: qHTS assay for small molecule antagonists of retinoid X receptor alpha signaling (AID 588546). Conditions: HEK293T RXRa-UAS-bla, beta-lactamase ratio, antagonist mode. From the text: NIH Chemical Genomics Center [NCGC] U.S. Environmental Protection Agency [EPA] National Institutes of Environmental Health Sciences [NIEHS] National Toxicology Program [NTP] NCGC Assay Overview The Retinoid X receptor (RXR), a nuclear hormone receptor is expressed in liver, spleen, placenta, epidermis, central nervous system. These receptors are able to form homo and heterodimers with other nuclear receptors and due to this heterodimerizing ability, RXR functions as master regulators producing diverse physiological effects. Three subtypes of RXR exist; alpha, beta and gamma. Retinoid X receptor alpha (RXR-alpha) has potential roles in metabolic signaling pathways, skin alopecia, dermal cysts, cardiac development, insulin sensitization etc. Therefore screening environmental chemicals on RXR-alpha signaling can be used for the studies focused on such therapeutic applications.
NCGC Assay Protocol Summary Using a beta-lactamase reporter-gene under control of Retinoid X receptor--alpha (RXR-alpha) response element, a cell-based assay [GeneBLAzer (RXR-alpha -UAS-bla assay developed by Invitrogen] was used to measure RXR-alpha ligands signaling. GeneBLAzer RXR-alpha -UAS-bla HEK293T cells were used with assay medium containing 2% charcoal-stripped FBS. The assay was performed in clear bottom black Greiner 1536-well plates. Library compounds were measured for their ability to inhibit the reporter gene activity. Compounds were screened in a titration series in 1536-well format. The fluorescence intensity (405 nm excitation, 460/530 nm emission) was measured using an EnVision plate reader. Data was normalized relative to 9-cis-retinoic acid control (500 nM, 100%), and DMSO only wells (basal, 0%). Concentration-response titration points for each compound were fitted to the Hill equation yielding concentrations of half-maximal inhibition (IC50) and maximal response (efficacy) values. qHTS protocol for RXR-alpha beta-lactamase assay in antagonist mode [Step] [Parameter] [Value] [Description] 1. Reagent; 5 uL; 2500 cells/well 2. Incubation; 37 C for 4 hrs 3. Compounds; 23 nL; 0.59 nM to 92 uM 4. Controls (DMSO); 23 nL 5. Agonist (Stimulator); 1uL; 9-cis-retinoic acid at 500 nM and 100 nM final concentrations 6. Incubation; 37 C for 18 hrs 7. Detection reagent; 1 uL of CCF4-dye 8. Incubation; RT for 2 hrs 9. Detection; Fluorescence; Envision plate reader
As for `CCCCCCCCCCCCCc1ccccc1`, the max response was -2.52% (inactive).

`CC(C)O.CC(C)O.CC(C)O.CC(C)O.[Ti]`: the max response was 1.54% (inactive).

With `BrC1CCC(Br)C(Br)CCC(Br)C(Br)CCC1Br` (stereo not given), the max response is -24.4% (inactive).

Consider `CSc1ccc(Cl)cc1`, for which the max response is -2.56% (inactive).

As to `C=C(C)C(=O)OCCOC(=O)C(=C)C`, the max response is -2.81% (inactive).

With `OCCOCCOCCOCCOCCO`, the max response is 0.858% (inactive).

For the compound `c1ccc2c(c1)Cc1ccccc1-2`, the max response was -2.65% (inactive).

Consider `C=C(C)C(=O)OCCN(C)C`, for which the max response is 6.15% (inactive).

Take `c1ccc2cc3ccccc3cc2c1`: the max response is -8.21% (inactive).

For `CCCCCCCC[Si](OCC)(OCC)OCC`, the max response is -6.63% (inactive).

Take `C=CCOc1nc(OCC=C)nc(OCC=C)n1`: the max response was 0.817% (inactive).

With `CCCCNS(=O)(=O)c1ccccc1`, the max response is 5.33% (inactive).

As for `CCCCN(CCCC)CCCC`, the max response was 2.35% (inactive).

On to `CS(=O)(=O)c1ccc(Cl)cc1`, for which the max response is -18.5% (inactive).

On to `C[Si](C)(Cl)[Si](C)(C)Cl`, for which the max response is -15.7% (inactive).

`CC1(C)C(=O)N(Br)C(=O)N1Cl`: the max response was -6.62% (inactive).

For the compound `C[Si](Cl)(Cl)[Si](C)(Cl)Cl`, the max response is -4.71% (inactive).

Take `CC(=O)OC(C)(C)C1CC=C(C)CC1` (stereo not given): the max response is -1.89% (inactive).

Take `C[N+](C)(C)CC(O)CCl` (stereo not given): the max response was 4% (inactive).

In the case of `CCOC(=O)CCCCCCCCC(=O)OCC`, the max response was 0.487% (inactive).

Take `CCCCC(CC)COC(=O)/C=C\C(=O)OCC(CC)CCCC` (stereo not given): the max response was 1.08% (inactive).

In the case of `CNc1nc(=O)n(C2CCCCC2)c(=O)n1C`, the max response is 4.07% (inactive).

For `Nc1c(N=Nc2ccc(S(=O)(=O)CCOS(=O)(=O)O)cc2)c(S(=O)(=O)O)cc2cc(S(=O)(=O)O)c(N=Nc3ccc(S(=O)(=O)CCOS(=O)(=O)O)cc3)c(O)c12`, the max response is -5.5% (inactive).

`O=C(OCC1CCC2OC2C1)C1CCC2OC2C1` (stereo not given): the max response was -6.03% (inactive).

In the case of `O=c1oc(=O)c2cc3c(=O)oc(=O)c3cc12`, the max response is -12.6% (inactive).

As for `CC1(C)C(C=C(Cl)Cl)[C@H]1C(=O)OCc1cccc(Oc2ccccc2)c1` (stereo not given in full), the max response is -0.468% (inactive).

Consider `CO[Si](OC)(OC)c1ccccc1`, for which the max response was -6.99% (inactive).

On to `O=[N+]([O-])c1ccc2c(c1)Cc1ccccc1-2`, for which the max response is -11.9% (inactive).

In the case of `COc1nc(C)nc(NC(=O)NS(=O)(=O)c2ccccc2OCCCl)n1`, the max response was 20.3% (inactive).

With `C[Si]1(C)O[Si](C)(C)O[Si](C)(C)O[Si](C)(C)O[Si](C)(C)O1`, the max response was 2.84% (inactive).

Turning to `CC(C)Nc1nc(N)nc(Cl)n1`, the max response was -9.99% (inactive) and -17.3% (inactive).

Regarding `CCCCCCCCCCCCCC(=O)OC`, the max response is -1.05% (inactive).

On to `CC1(C)C(=O)N(Cl)C(=O)N1Cl`, for which the max response is -12.2% (inactive).

Consider `O=C(O)c1ccc2c(c1)C(=O)OC2=O`, for which the max response is -0.339% (inactive).

On to `C=Cc1ccc(P(c2ccccc2)c2ccccc2)cc1`, for which the max response was 3.02% (inactive).

Consider `CC(C)(C)c1ccc(O)c(C(C)(C)C)c1`, for which the max response was -3.49% (inactive).

As for `O=C(O)C1(C(=O)Nc2ccc(Cl)cc2Cl)CC1`, the max response was 9.68% (inactive).

For the compound `COc1ccc(OC)c(OC)c1`, the max response is 2.37% (inactive).

For the compound `CCCN(CCC)c1c([N+](=O)[O-])cc(C(F)(F)F)c(N)c1[N+](=O)[O-]`, the max response was -37.1% (inactive).

Turning to `CC1(C)C(=O)N(Br)C(=O)N1Br`, the max response is -10.9% (inactive).

The record behind these values is PubChem BioAssay (NCATS).
